FGF22 binding: binders of recombinant human FGF22 by thermal shift | SYPRO orange fluorescence; percent of sucrose octasulfate shift, DMSO zero | Q9HCT0 | 1.5% of 340,000 active | activity (Tm shift, normalised), % at 9.99 µM;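 active = mean Tm shift, scaled 0 neutral to 100 positive control, at about 1.3% or above, every replicate too, limit read from the data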
Target sequence (Q9HCT0 whole entry, looked up): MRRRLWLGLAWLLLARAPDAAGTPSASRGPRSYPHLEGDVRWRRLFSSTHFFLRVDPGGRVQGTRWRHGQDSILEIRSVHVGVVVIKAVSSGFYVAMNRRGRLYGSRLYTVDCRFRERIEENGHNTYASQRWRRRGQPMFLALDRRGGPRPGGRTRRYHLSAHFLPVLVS
AF4-AF9 inh: MLL-AF4/AF9 protein interaction inhibition; P42568; AlphaScreen, biotin-AF4 peptide binding to FLAG-AF9; inhibition, % at 10 µM; 0.47% of 350,000 active; AID 651704;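 active = every replicate reaching a set inhibition limit, whatever the replicate mean, cut at about 25% in these data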
DENV2 CPE: DENV2-induced cell death inhibition; DENV2-infected cells, cytopathic effect rescue, plate reader; AID 651640; 1.7% of 350,000 active; CPE inhibition, % at 9.99 µM; in the data active = CPE inhibition above about 20%, passing the limit was not always enough; tested in BHK-21 cells
RAD52 inh: RAD52 (human) annealing inhibition. P43351. recombinant RAD52 DNA annealing, FRET fluorescence. inhibition, % at 18.7 µM. 0.46% of 360,000 active. AID 651710;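 active = every replicate showing at least 50% inhibition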
Target sequence (P43351 whole entry, looked up): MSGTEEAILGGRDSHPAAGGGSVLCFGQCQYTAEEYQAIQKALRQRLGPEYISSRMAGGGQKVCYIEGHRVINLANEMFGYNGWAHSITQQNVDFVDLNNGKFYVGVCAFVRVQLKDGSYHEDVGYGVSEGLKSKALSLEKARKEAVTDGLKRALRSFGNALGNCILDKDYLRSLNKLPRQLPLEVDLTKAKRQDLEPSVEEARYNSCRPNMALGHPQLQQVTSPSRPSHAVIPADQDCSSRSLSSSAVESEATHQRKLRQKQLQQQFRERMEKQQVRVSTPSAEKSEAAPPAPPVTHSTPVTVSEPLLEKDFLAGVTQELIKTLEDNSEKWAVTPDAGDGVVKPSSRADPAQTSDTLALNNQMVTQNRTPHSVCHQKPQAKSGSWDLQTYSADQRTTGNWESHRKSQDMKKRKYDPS
ERAP1 inh: inhibitors of human ERAP1 aminopeptidase. recombinant ERAP1, Leu-AMC fluorescence, 60 min. inhibition, % at 10.7 µM. 0.15% of 340,000 active;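 active = mean replicate inhibition of at least 30%, or all replicates individually reaching that 30% level; inactive = mean below 30% and not every replicate reaching it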
Hits are given with their value; n = inactive; x = no result given; ! = a repeat was not active. An excerpt weighted towards active compounds, which were near 4% of everything screened.

SMILES	FGF22 binding	AF4-AF9 inh	DENV2 CPE	RAD52 inh	ERAP1 inh
Cc1ccc(S(=O)(=O)N(C)C[C@H]2OCCCC[C@@H](C)Oc3ccc(NC(=O)CCCN(C)C)cc3C(=O)N([C@@H](C)CO)C[C@H]2C)cc1	n	n	n	51	n
C[C@H]1CN([C@@H](C)CO)C(=O)c2cccc(NC(=O)Nc3ccc(C(F)(F)F)cc3)c2O[C@H]1CN(C)Cc1ccc2c(c1)OCO2	n	n	n	n	n
O=S(=O)(c1ccc(F)cc1)N1CC[C@@H]2[C@@H](CO)Nc3ccc(Br)cc3[C@@H]21	n	n	n	n	n
C[C@H]1CCCCO[C@H](CN(C)Cc2ccncc2)[C@@H](C)CN([C@@H](C)CO)C(=O)c2cc(NC(=O)Nc3cccc4ccccc34)ccc2O1	n	n	n	n	n
CNC[C@@H]1Oc2c(NC(=O)NC(C)C)cccc2C(=O)N([C@@H](C)CO)C[C@H]1C	x	n	n	n	n
CNC(=O)C[C@H]1CC[C@H]2[C@H](COc3ccc(NC(=O)Nc4cc(C)cc(C)c4)cc3C(=O)N2C)O1	n	n	46	n	n
CN1C(=O)c2cc(NC(=O)NC3CCCC3)ccc2OC[C@@H]2O[C@H](CC(=O)O)CC[C@H]21	n	n	57	n	n
COC(=O)C[C@@H]1CC[C@H]2[C@@H](COc3ccc(NC(=O)c4ccc(C(F)(F)F)cc4)cc3C(=O)N2C)O1	n	n	99	n	n
Cc1ccnc(NS(=O)(=O)c2ccc(NC(=O)/C=C/c3cccs3)cc2)n1	44	n	n	n	n
Cc1ccc(S(=O)(=O)N[C@@H]2C=C[C@H](CC(=O)NCc3ccc(Cl)c(Cl)c3)O[C@@H]2CO)cc1	n	n	n	n	n
CCSC1=NCCN1S(=O)(=O)c1ccccc1	43.7	n	n	n	n
O=C(Cc1ccccc1)N[C@@H]1C=C[C@H](CC(=O)N2CCOCC2)O[C@@H]1CO	n	n	n	n	n
Cc1ccc(S(=O)(=O)CCSC(=N)N)cc1	43.7	n	x	n	n
CC(C)NC(=O)Nc1ccc2c(c1)CC(=O)N([C@H](C)CO)C[C@H](C)[C@H](CN(C)S(=O)(=O)c1ccccc1)O2	n	n	n	n	n
O=S(=O)(NC(CO)Cc1ccccc1)c1cc(Cl)ccc1F (stereo not given)	n	n	n	n	n
COc1ccc(C(=O)O)cc1S(N)(=O)=O	n	n	n	n	n
CCC(=O)N1CC2(C1)CN(Cc1ccccc1Cl)[C@H](CO)c1[nH]c3cc(OC)ccc3c12	n	n	n	x	x
C[C@H]1CN([C@@H](C)CO)C(=O)Cc2cc(NC(=O)CCCCCC(=O)Nc3ccccc3N)ccc2O[C@H]1CN(C)CC1CCCCC1	n	n	n	n	n
CC(c1ccccc1)C1OCC(C[N+]2(C)CCCCC2)O1 (stereo not given)	n	n	n	n	n
CO[C@@H]1CN(C)C(=O)c2cc(NC(=O)Nc3cc(Cl)cc(Cl)c3)ccc2OC[C@H](C)NC[C@H]1C	x	x	x	57	x
COc1cc(CNc2ncc(-c3ccc(Br)cc3)n2C)cc(OC)c1O	n	25	n	n	n
CN(C)S(=O)(=O)c1ccc(C(=O)NCc2ccco2)cc1	44	n	n	n	n
CC(=O)Nc1cc(-c2cccc(C(=O)NCCN(C)C)c2)cn2c(-c3ccc(F)c(Cl)c3)cnc12	n	n	n	n	n
Cc1noc(C)c1NC(=O)N(C)C[C@@H]1OCCCC[C@H](C)Oc2ccc(NC(=O)NC3CCCCC3)cc2C(=O)N([C@@H](C)CO)C[C@@H]1C	x	n	23.0	n	n
CCOc1ccccc1C(=O)NCC(=O)NCCc1ccc(S(N)(=O)=O)cc1	n	n	n	n	n
SMILES	FGF22 binding	AF4-AF9 inh	DENV2 CPE	RAD52 inh	ERAP1 inh
CCCCn1c(N)c(N(CCOC)C(=O)c2cnc(C)cn2)c(=O)[nH]c1=O	n	n	n	n	49
C[C@H](CO)N1C[C@H](C)[C@H](CN(C)Cc2ccc(Cl)c(Cl)c2)Oc2c(NC(=O)c3cnccn3)cccc2C1=O	n	n	n	n	n
C[C@@H]1CCCCO[C@@H](CN(C)CC2CCCCC2)[C@@H](C)CN([C@@H](C)CO)C(=O)c2cc(NS(=O)(=O)c3cccs3)ccc2O1	n	n	n	n	n
O=C(c1cc(-c2ccc(Cl)cc2Cl)on1)N1CCCC1	44	n	n	n	n
C[C@H](CO)N1C[C@H](C)[C@H](CN(C)Cc2ccc3c(c2)OCO3)Oc2ccc(NC(=O)Nc3ccc4c(c3)OCO4)cc2CC1=O	n	n	n	n	n
O=C(Nc1ccc(F)cc1)N[C@H]1CC[C@@H](CCn2cc(C3(O)CCCC3)nn2)O[C@H]1CO	n	n	n	n	n
CCCCCc1ccc(-c2nnc(N)s2)cc1	43	n	x	n	n
CCOc1ccccc1N(C(C)=O)S(=O)(=O)c1ccc(Cl)cc1	n	n	x	n	n
O=C1O[C@@H](c2ccccc2)[C@@H](c2ccccc2)N2[C@@H](c3ccc(OCCO)cc3)[C@]3(C(=O)Nc4ccccc43)[C@@H](C(=O)Nc3nc4ccccc4s3)[C@H]12	n	n	n	n	n
CCOC(=O)C(=O)N/N=C(/c1ccccc1)c1ccc(OC)cc1	n	n	n	n	n
CCCC(=O)N1CC2(C1)CN(C(=O)C1CCC1)[C@H](CO)c1[nH]c3cc(OC)ccc3c12	n	n	n	n	n
O=C(C[C@H]1C=C[C@@H](NC(=O)c2ccccc2)[C@H](CO)O1)NCc1ccc(Oc2ccccc2)cc1	n	n	n	n	n
O=C(C[C@H]1CC[C@@H](NC(=O)C2CC2)[C@@H](CO)O1)NCC1CC1	n	n	n	n	n
CC(C)CC#Cc1cnc2c(c1)C(=O)N([C@@H](C)CO)C[C@H](C)[C@H](CN(C)Cc1ccc(C(=O)O)cc1)O2	n	n	78.1	n	n
Cc1ccc(Sc2nc(C)c([N+](=O)[O-])c(C)c2C#N)cc1	n	n	28.9	n	n
C[C@@H]1CN([C@@H](C)CO)C(=O)c2cc(-c3ccccc3F)cnc2O[C@H]1CN(C)Cc1ccc(F)cc1	n	n	n	n	n
O=C(C[C@H]1C=C[C@@H](NC(=O)Nc2ccc(C(F)(F)F)cc2)[C@@H](CO)O1)NCc1ccccn1	n	n	20.1	n	n
COc1cc(NC(=O)c2nccn2C)cc(C(=O)Nc2cccc(C(F)(F)F)c2)c1	n	n	110!	n	n
CN1CCN(C(=S)c2cn(Cc3ccc(F)cc3)c3ccccc23)CC1	n	31.0	n	n	n
CC(C)N(Cc1ccccc1)C(=O)COC(=O)c1cnc(Cl)c(Cl)c1	n	n	67.2	n	n
O=C(Cc1cccc([N+](=O)[O-])c1)Nc1ccc(C(=O)N2CCCCC2)cc1	n	n	81.3	n	n
C[C@@H]1CN([C@@H](C)CO)C(=O)c2cc(C#CC(C)(C)O)cnc2O[C@H]1CN(C)Cc1cncnc1	n	n	64.2	n	n
Cn1c(CN2CCCC2)c(C#N)c2ccccc21	43.2	n	n	n	n
N#C[C@H]1[C@@H](c2ccc(C#Cc3ccccc3F)cc2)[C@H](CO)N1C(=O)C1CC1	n	n	n	n	n
